An excerpt weighted towards active compounds, which were near 3.5% of everything screened.
Autofluor counter – compound fluorescence in toxin protease inhibitor counterscreen | compound autofluorescence counterscreen, microsphere flow cytometry; stronger effect = higher value | fluorescence intensity (concentration not given with the values) | actives 3.1% (n = 360,000) | AID 624483; in the data active = fluorescence intensity above about 16000; inconclusive = no clear call, values can overlap the other calls
Anthrax LF prot – blocks Bacillus anthracis lethal factor protease; actives 0.12% (n = 360,000); P15917; inhibition, % at 10 µM; multiplex microsphere protease cleavage assay, LF
3CLpro inhibitor – SARS-CoV 3CLpro protease inhibition; AID 1706; recombinant SARS-CoV 3CLpro, quenched FRET peptide cleavage; inhibition, % at 6 µM; P0C6X7; actives 0.14% (n = 290,000); in the data active = inhibition above about 12%
BoNT-F LC inh – BoNT F light chain protease inhibition; inhibition, % at 10 µM; Multiplex microsphere protease cleavage assay, flow cytometry; actives 0.22% (n = 360,000); AID 588497; in the data active = inhibition above about 35%, passing the limit was not always enough; inconclusive = no clear call, values can overlap the other calls
BoNT A protease – blocks Botulinum neurotoxin A light chain protease. multiplex microsphere protease substrate cleavage, flow cytometry. inhibition, % at 10 µM. actives 0.17% (n = 360,000). AID 588499
Hits are given with their value; – = inactive; ? = inconclusive; · = not tested or not shown. Cut-off read from the data, not from the text of the source, unless noted: active = inhibition above about 30%; inconclusive = no clear call, values can overlap the other calls; inactive = below that.

SMILES	Autofluor counter	Anthrax LF prot	3CLpro inhibitor	BoNT-F LC inh	BoNT A protease
O=C(CN1C(=O)C2(OCCCO2)c2ccccc21)NCc1ccccc1	17108	–	–	–	–
CCOC(=O)c1cnc2nc(C(F)(F)F)[nH]n2c1=O	–	–	–	–	–
O=S(=O)(/C=C/c1ccccc1)N1CCN(Cc2ccc3c(c2)OCO3)CC1	–	–	–	–	–
Cc1ccc(CNC(=O)CN2C(=O)C3(OCCCO3)c3ccccc32)cc1	–	–	–	40	38
Cc1ccccc1NC(=O)OCCN1CCN(Cc2ccccc2)CCC1=O	–	–	–	–	–
COc1ccc(C(=O)NC2CCN(C(=S)Nc3ccc(C)c(C)c3)CC2)cc1	–	–	–	–	–
COC(=O)c1c(C(=O)OC)c(-c2ccc(C)cc2)n2c1CCC2	24446	–	–	–	–
COc1cc(OC)cc(C(=O)NC(=S)Nc2ccc(Cl)c(C(=O)O)c2)c1	24431	–	–	–	–
COc1ccc(-c2cn[nH]c2N)cc1	–	–	–	–	–
CCN(CC)C(=O)CSc1nnc(-c2ccccc2)n1-c1ccccc1	–	–	–	–	–
CC(NC(=O)c1ccc(F)cc1)C(c1cccs1)N1CCN(C)CC1 (configuration not stated)	21892	–	–	–	–
O=C1CN(S(=O)(=O)c2cc(C(F)(F)F)ccc2Cl)CCN1	–	–	·	–	–
COc1cc(CN2CCC(C(=O)N3CCN(c4ccccc4F)CC3)CC2)cc(OC)c1OC	16517	–	–	–	–
Cc1cnn(CCC(=O)NNC(=S)Nc2cccc(Cl)c2)c1	21961	–	–	–	–
CCC(Sc1ncccc1C(=O)Oc1cccc([N+](=O)[O-])c1)C(=O)Nc1ccccc1OC (configuration not stated)	–	–	–	–	–
CCOc1ccccc1C1C(C#N)=C(N)Oc2cc(C)n(C)c(=O)c21 (configuration not stated)	21644	–	–	–	?
O=C(NCC1CCCO1)C1CCN(C(=O)c2ccc(Cl)cc2)CC1 (configuration not stated)	–	–	–	–	–
Brc1ccc(-c2nn3c(-c4ccco4)nnc3s2)o1	22193	–	–	–	?
COC(=O)C1=C(O)C(C(=O)OC)C(c2ccc(C)cc2)C(C#N)(C#N)C1c1ccc(C)cc1 (configuration not stated)	22296	–	–	–	–
COC(=O)c1cccc(S(=O)(=O)N(Cc2ccco2)Cc2cc3cc(OC)c(OC)cc3[nH]c2=O)c1	–	–	–	–	–
CCOc1ccc(-n2c(=O)c3sccc3n(CC(=O)NCc3ccco3)c2=O)cc1	19457	–	–	–	–
COC(=O)CSc1nnc(CNC(=O)c2ccc(S(=O)(=O)N(C)C)cc2)n1C	–	–	–	–	–
NS(=O)(=O)c1ccc(CNC(=O)/C=C/c2ccc(Cl)c(Cl)c2)cc1	–	–	–	–	–
COc1ccc(C2=Nc3ccccc3NC(=O)C2N(Cc2ccc(F)cc2)C(=O)c2ccco2)cc1 (configuration not stated)	–	–	·	–	–
COc1ccc(-c2nnc(SCC(=O)Nc3ccc(C)cc3)n2C)cc1	–	–	–	–	–
SMILES	Autofluor counter	Anthrax LF prot	3CLpro inhibitor	BoNT-F LC inh	BoNT A protease
CC1(C)CC(=O)C2=C(C1)OC(N)=C(C#N)C2C#Cc1ccccc1 (configuration not stated)	–	–	–	–	–
COc1ccccc1NS(=O)(=O)c1ccc(NC(C)=O)cc1	18703	–	–	–	–
CCOC(=O)c1cnc(-n2cc(C)cn2)nc1Nc1ccccc1OCC	23982	–	–	–	–
O=C(NCCN1CCOCC1)c1ccccc1-c1ccccc1	–	–	–	–	–
CCOC(=O)Cc1csc(NC(=O)CSc2nnc3ccccn23)n1	–	–	–	–	–
CC(O)/C=C/c1ccc2ccccc2n1 (configuration not stated)	17160	–	–	–	–
Cc1nn(CC(=O)NNC(=S)Nc2ccccc2)c(C)c1[N+](=O)[O-]	21125	–	–	–	–
Cc1ccc(NC(=O)c2cc(C)on2)cc1	20978	–	–	–	–
Cn1c(-c2ccc3c(c2)OCO3)cnc1NCc1ccccc1	22213	–	–	–	–
COc1ccccc1Oc1ccc(S(=O)(=O)N2CCCC2)cc1	23093	–	–	–	–
Cc1ccc(OCC(O)Cn2c(=N)n(Cc3ccccc3)c3ccccc32)cc1 (configuration not stated)	22794	–	–	–	–
CCOC(=O)c1cc(CC)sc1NC(=O)COC	18881	–	–	–	–
COc1ccc(CN(C(=O)Cc2c[nH]c3ccccc23)C(C(=O)NC2CCCCC2)c2ccc(C)o2)cc1 (configuration not stated)	27158	–	–	–	–
CN(C)c1ccc(/C=C/[N+](=O)[O-])cc1	–	–	–	48	50
CC(=O)N1c2c(cc(Br)cc2S(=O)(=O)N2CCN(c3ccccn3)CC2)CC1C (configuration not stated)	–	–	–	–	–
CCOC(=O)c1sc(=S)n(-c2ccccc2OC)c1N	–	–	–	–	–

High-throughput results: PubChem, several laboratories
